PubChem BioAssay AID602289 (National Center for Advancing Translational Sciences (NCATS), 2012)
Out of some 2,400 compounds screened, about 40 (2%) were called active. Another 1% or so got no clear call; they are omitted. The sample holds actives, similar compounds and a random draw of the others, so the mix is not that of the screen.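 The calls were made as follows: active = inhibition at or above 60%; inconclusive = inhibition from 0% up to below 60%; inactive = no inhibition observed.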

Assay: qHTS Assay for Small Molecule Inhibitors of Mitochondrial Division or Activators of Mitochondrial Fusion: Hit Validation in Malachite Green Assay;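 as to inhibition: plate controls were DMSO wells with GTPase for no effect and protein-free buffer wells for full effect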
Settings: purified GTPase, malachite green phosphate release, A650; hits give high values
Procedure, shortened: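 Compound preincubated 10 min with protein (final 0.6 uM) in Hepes/Pipes pH 7.0 buffer containing 5 mM MgCl2 and 150 mM NaCl; GTP added to 100 uM final and hydrolysed 90 min at 30 C. EDTA-quenched Pi measured with malachite green against phosphate standards.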
In the case of `COc1cc(/C=C2\SC(N3CCCCC3)=NC2=O)cc(OC)c1OC`, the inhibition is reported as “inactive”. With `COc1ccc(C(=O)CSc2ccc(-c3ccc(C)cc3)nn2)cc1` the inhibition was “inactive”. For `CCSc1nnc(NC(=O)c2ccccc2C)s1`, the inhibition was “inactive”. For `COc1ccc(OC)c(/C=C2\SC(N3CCCC(C)C3)=NC2=O)c1` (stereo unspecified), the inhibition was 66.7% (active). With `COc1ccc(Nc2ncc(C(=O)N3CCN(Cc4ccccc4)CC3)c3ccccc23)cc1` the inhibition was “inactive”. With `COc1cccc(C2=CC(=O)C[C@H](c3ccc(Cl)cc3)C2)c1` the inhibition was “inactive”. With `CNc1ccc(Br)cc(C(=O)/C=C/c2ccc(OC)cc2OC)c1=O` the inhibition was 90.1% (active). For `CNC(=O)c1ccsc1NC(=O)C1CCN(S(=O)(=O)c2ccc(Cl)s2)CC1`, the inhibition was “inactive”. In the case of `CCN(CC)c1ccc(/C=N/NC(=O)c2ccc([N+](=O)[O-])cc2)cc1`, the inhibition is reported as “inactive”. In the case of `O=C(COc1ccccc1-c1ccccc1)NCc1cccc(Cl)c1`, the inhibition is reported as “inactive”. With `O=C(CCc1ccc(Oc2cc([N+](=O)[O-])cc([N+](=O)[O-])c2)cc1)Nc1cccc(Cl)c1` the inhibition was “inactive”. With `COc1ccc2ccccc2c1C(=O)/C=C\c1ccoc1` the inhibition was “inactive”. For `COc1ccc(N=Nc2nc(-c3ccccc3)c(-c3ccccc3)[nH]2)cc1`, the inhibition was “inactive”. With `CCC(C)c1ccc(N(CC(=O)NC(C)(C)C)C(=O)CNC(=O)c2cccs2)cc1` (stereo unspecified) the inhibition was “inactive”. With `Cn1c(=O)c2c(nc(Oc3ccccc3Cl)n2C)n(C)c1=O` the inhibition was “inactive”. With `CCCCN(CC)c1nc(-c2ccncc2)nc2ccccc12` the inhibition was “inactive”. In the case of `Cc1csc(NC(=O)C(C)Oc2ccc(Br)cc2)n1` (stereo unspecified), the inhibition is reported as “inactive”. For `Oc1c(Cl)cc(Cl)c2cccnc12`, the inhibition was 86% (active). With `O=C(/C=C/c1ccccc1Cl)c1ccc[nH]1` the inhibition was “inactive”. For `COc1ccccc1NC(=O)N(Cc1ccccc1)c1ccccn1`, the inhibition was “inactive”. For `CC(CNc1nc2ccccc2n2cnnc12)c1ccccc1` (stereo unspecified), the inhibition was “inactive”. With `Cc1nc(CS(=O)(=O)c2ccccc2)cc(Sc2ccc(Cl)cc2Cl)n1` the inhibition was “inactive”. For `CC(Oc1cccc(Cl)c1)C(=O)Nc1cc(Cl)ccc1N1CCOCC1` (stereo unspecified), the inhibition was “inactive”. For `COc1cccc(-c2nnc(NC(=O)c3ccc4ncsc4c3)o2)c1`, the inhibition was “inactive”. For `O=C(/C=C/c1cccs1)N1CCC2(CC1)Oc1ccc(Cl)cc1C(=O)C21CC(c2cccnc2)=NO1` (stereo unspecified), the inhibition was “inactive”. For `Cc1ccc(Cl)cc1N1CCN(C(=O)c2noc(C)c2[N+](=O)[O-])CC1`, the inhibition was “inactive”. In the case of `CC(C)c1nc2sc3c(=O)[nH]c(=S)[nH]c3c2c2c1CCC2`, the inhibition is reported as 104% (active). With `O=C(Nc1ccccc1N1CCCC1)c1ccc2ccccc2c1` the inhibition was “inactive”. With `COc1cccc(COc2ccc3c(C)cc(=O)oc3c2)c1` the inhibition was “inactive”. For `c1ccc(C(c2ccccc2)N2CCN(Cc3nnnn3C3CCCC3)CC2)cc1`, the inhibition was “inactive”. In the case of `O=c1oc2cc(O)c(Cl)cc2c2ccccc12`, the inhibition is reported as “inactive”. With `CC1=C(C(=O)OCc2ccccc2)C(/C=C/c2ccccc2)N2C(=O)CCSC2=N1` (stereo unspecified) the inhibition was “inactive”. With `CCCNC(=S)N1CCN(c2nc(C)nc3sc4c(c23)CCCC4)CC1` the inhibition was “inactive”.
